Results on eleven compounds are retold here after PubChem BioAssay (NCATS).

Test [1] is described as follows: S16 Schwann cell viability assay (CellTiter-Glo assay) (AID 624031).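 Note: native untransfected S16 rat Schwann cells; nearly all actives have a fitted effect of over 70% in size.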 The procedure, abridged: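 Cells were seeded at 500-750 per well in phenol red-free DMEM with 10% FBS and left overnight. Compounds or DMSO were pinned in, incubation ran 24 h at 37 °C/5% CO2, then CellTiter-Glo reagent was added and luminescence measured.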
On the technique in general: ATP-based viability assays read luminescence as a measure of living cells.

The test system of the next test is 3D7. Kind of test: qHTS profiling for inhibitors of Plasmodium falciparum proliferation (AID 504749). Note: nearly all actives have a fitted effect of over 60% in size. Note: potency is the fitted concentration of half-maximal effect. Conditions: P. falciparum in erythrocytes, SYBR Green DNA, 72 h; series mostly up to 28.7 µM. In a few lines: (§1)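 SYBR Green fluorescence of parasite DNA, read after lysis and overnight dark incubation, measured growth over 72 h in erythrocyte culture at 0.3% parasitemia and 2.5% hematocrit. Data normalised to DMSO and 0.29 uM artemisinin, with plate-drift correction.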
(In general: In qHTS, concentration-response curves come from the screen itself.)

The subject of a further test is 7G8. Described as above. Conditions: P. falciparum in erythrocytes, SYBR Green DNA, 72 h; series mostly up to 28.7 µM. The procedure, abridged: as §1
A further test concerns ATS95. The description is as above. Conditions: P. falciparum in erythrocytes, SYBR Green DNA, 72 h; series mostly up to 28.7 µM. The procedure, abridged:
as §1

A further test relates to CP191. Described as above. Conditions: P. falciparum in erythrocytes, SYBR Green DNA, 72 h; series mostly up to 28.7 µM. In a few lines:
as §1

A further test has as its system CP215. The description is as above. Conditions: P. falciparum in erythrocytes, SYBR Green DNA, 72 h; series mostly up to 28.7 µM. The procedure, abridged: as §1
The next test concerns CP247. Described as above. Conditions: P. falciparum in erythrocytes, SYBR Green DNA, 72 h; series mostly up to 28.7 µM. In a few lines: as §1
The subject of another test is CP260. The test is described as above. The following applies: P. falciparum in erythrocytes, SYBR Green DNA, 72 h; series mostly up to 28.7 µM. In a few lines:
as §1

The test system of another test is CP266. Described as above. Conditions: P. falciparum in erythrocytes, SYBR Green DNA, 72 h; series mostly up to 28.7 µM. In a few lines: as §1
In another test the test system is CP291. The description is as above. The following applies: P. falciparum in erythrocytes, SYBR Green DNA, 72 h; series mostly up to 28.7 µM. The procedure, abridged: as §1
The test system of the next test is DIV17. Described as above. The following applies: P. falciparum in erythrocytes, SYBR Green DNA, 72 h; series mostly up to 28.7 µM. In a few lines:
as §1

For a further test, the system named is DIV30. Described as above. Conditions: P. falciparum in erythrocytes, SYBR Green DNA, 72 h; series mostly up to 28.7 µM. The procedure, abridged: as §1
Another test relates to P93_24. Described as above. The following applies: P. falciparum in erythrocytes, SYBR Green DNA, 72 h; series mostly up to 28.7 µM. The procedure, abridged:
as §1

Another test concerns P94_40. Described as above. The following applies: P. falciparum in erythrocytes, SYBR Green DNA, 72 h; series mostly up to 28.7 µM. The procedure, abridged:
as §1

The next test concerns PAD. The description is as above. The following applies: P. falciparum in erythrocytes, SYBR Green DNA, 72 h; series mostly up to 28.7 µM. In a few lines:
as §1

A further test concerns PC26. The test is described as above. Conditions: P. falciparum in erythrocytes, SYBR Green DNA, 72 h; series mostly up to 28.7 µM. The procedure, abridged:
as §1

The test system of the next test is SC27B. The description is as above. The following applies: P. falciparum in erythrocytes, SYBR Green DNA, 72 h; series mostly up to 28.7 µM. The procedure, abridged:
as §1

In a further test the test system is TAB113. The test is described as above. The following applies: P. falciparum in erythrocytes, SYBR Green DNA, 72 h; series mostly up to 28.7 µM. In a few lines:
as §1

The subject of a further test is TAB165. Described as above. The following applies: P. falciparum in erythrocytes, SYBR Green DNA, 72 h; series mostly up to 28.7 µM. In a few lines:
as §1

Another test concerns CP335. The description is as above. Conditions: P. falciparum in erythrocytes, SYBR Green DNA, 72 h; series mostly up to 28.7 µM. The procedure, abridged:
as §1

Several values for one entry are separate records, joined by “and”; a condition that tells them apart may be missing. Equal values may be shown once. Inconclusive results are not listed. Some compounds were tested as several samples or in several runs, with calls that do not always agree. Activity calls are given as the source filed them. Calls come from the whole dose curve; as a rule, active = well fitted curve in the direction sought with a large enough effect; inconclusive = small, poorly fitted or top-dose-only effect, or another doubt; inactive = no such curve, though single readings can be large; an effect the other way counts as inactive or inconclusive.

Consider `Cc1ccc(/C=C2/C(=O)C3(C)CCC2C3(C)C)cc1` (stereo not given), for which the Potency entry (in test [1]; with 3D7; with 7G8; with ATS95; in the test on CP191; in the test on CP215) was “inactive” throughout. Besides, the Potency result in the test on CP247, in the test with CP260, in the test on CP266, in the test on CP291, in the test on DIV17 and with DIV30 was “inactive” each time. Moreover, the Potency result with P93_24, in the test on P94_40, in the test with PAD, in the test with PC26, with SC27B and in the test on TAB113 was “inactive” throughout. Besides, in the test with TAB165, the Potency entry was “inactive”.
`Cc1ccccc1N1C(=O)c2cc(N)ccc2N/C1=C\F`: the Potency entry in the test with 3D7, in the test on 7G8, in the test on ATS95, in the test on CP191, in the test with CP215 and with CP247 was “inactive” each time. In addition, the Potency result with CP260, with CP266, in the test on CP291, with CP335, with DIV30 and in the test with P93_24 was “inactive” each time. Besides, the Potency entry in the test on P94_40, in the test on PAD, in the test with PC26, with SC27B, in the test with TAB113 and with TAB165 was “inactive” in each case.
With `NC(=O)c1ncn(C2OC(CO)C(O)C2O)c1N` (stereo not given), the Potency result (in test [1]; with 3D7; in the test with 7G8; in the test on ATS95; in the test with CP191; in the test on CP215) was “inactive” in each case. In addition, the Potency entry with CP247, with CP260, with CP266, in the test with CP291, in the test with DIV17 and with DIV30 was “inactive” each time. In addition, the Potency result in the test on P93_24, in the test on P94_40, in the test with PAD, in the test with PC26, in the test with SC27B and in the test on TAB113 was “inactive” each time. Moreover, the Potency entry in the test on TAB165 is “inactive”.
For the compound `CCCC(=O)O[C@]1(C(=O)COC(C)=O)CC[C@H]2C3C[C@H](F)C4=CC(=O)C=CC4(C)[C@@]3(F)[C@@H](O)CC21C` (stereo not given in full), the Potency entry (in [1]; in the test on 3D7; with ATS95; in the test with CP191; with CP215; with CP247) was “inactive” each time. Also, the Potency entry with CP260, in the test on CP266, in the test on CP291, with CP335, with DIV30 and in the test with P94_40 was “inactive” each time. The Potency result with SC27B and in the test on TAB113 was “inactive” each time. In addition, the Potency in the test with 7G8 was 11.2 µM (active).
Regarding `O=C(OC[C@@H]1O[C@@](O)(COC(=O)c2cccnc2)[C@H](OC(=O)c2cccnc2)[C@H]1OC(=O)c1cccnc1)c1cccnc1`, the Potency result (in test [1]; with 3D7; with 7G8; in the test with ATS95; in the test with CP191; in the test on CP215) was “inactive” throughout. Moreover, the Potency result in the test on CP247, in the test with CP260, in the test with CP266, with CP291, in the test on CP335 and in the test with DIV17 was “inactive” in each case. The Potency result in the test with DIV30, with P93_24, in the test with P94_40, in the test with PAD, in the test on PC26 and with SC27B was “inactive” throughout. For the same compound, the Potency result in the test with TAB113 and with TAB165 was “inactive” each time.
For `CCN(CC)CC(=O)Nc1c(C)cc(C)cc1C`, the Potency result with 3D7, with 7G8, with ATS95, with CP191, with CP215 and in the test with CP247 was “inactive” throughout. Moreover, the Potency result in the test with CP260, in the test with CP266, in the test with CP291, with DIV17, in the test with DIV30 and in the test with P93_24 was “inactive” in each case. Also, the Potency entry with P94_40, in the test on PAD, in the test on PC26, in the test on SC27B, in the test with TAB113 and in the test with TAB165 was “inactive” each time.
Take `OCC(CO)NC1C[C@](O)(CO)[C@@H](O)[C@H](O)[C@H]1O` (stereo not given in full): the Potency entry (in test [1]; in the test with 3D7; with 7G8; with ATS95; in the test with CP191; in the test with CP215) was “inactive” throughout. The Potency result in the test on CP247, in the test with CP260, in the test with CP335, in the test on DIV17, in the test with DIV30 and with P93_24 was “inactive” in each case. Besides, the Potency entry in the test with P94_40, with PAD, with PC26, with SC27B, with TAB113 and in the test on TAB165 was “inactive” throughout.
Turning to `CCCCCOC(=O)Nc1nc(=O)n(C2O[C@H](C)[C@@H](O)[C@@H]2O)cc1F` (stereo not given in full), the Potency entry (in [1]; in the test with 3D7; with 7G8; with ATS95; with CP215; in the test on CP260) was “inactive” each time. Moreover, the Potency result in the test on CP266, with CP291, with CP335, with DIV17, in the test on DIV30 and with P93_24 was “inactive” each time. Moreover, the Potency entry in the test with P94_40, in the test on PAD, in the test on PC26, in the test with SC27B, with TAB113 and with TAB165 was “inactive” each time. The Potency in the test with CP191 is 8.91 µM (active).
Take `OC[C@@H](O)C(O[C@@H]1O[C@@H](CO)[C@H](O)[C@H](O)[C@H]1O)[C@H](O)[C@@H](O)CO` (stereo not given in full): the Potency entry (in test [1]; in the test with 3D7; in the test on 7G8; in the test on ATS95; with CP191; in the test on CP215) was “inactive” throughout. Moreover, the Potency result in the test on CP247, with CP260, in the test on CP266, in the test with CP291, in the test on CP335 and in the test on DIV17 was “inactive” in each case. For the same compound, the Potency result with DIV30, with P93_24, in the test on P94_40, with PAD, with PC26 and with SC27B was “inactive” each time. Moreover, the Potency entry with TAB113 and in the test on TAB165 was “inactive” each time.
As to `CC(=O)N1CC(O)CC1C(=O)O` (stereo not given), the Potency result (in test [1]; with 3D7; with 7G8; in the test with ATS95; in the test on CP191; in the test with CP215) was “inactive” in each case. Besides, the Potency result in the test with CP247, in the test with CP266, with CP291, in the test on CP335, in the test on DIV17 and in the test on DIV30 was “inactive” throughout. For the same compound, the Potency result in the test with P93_24, in the test on P94_40, with PAD, in the test with PC26, in the test on SC27B and in the test with TAB165 was “inactive” in each case.
Consider `CNC1=CN(O)C(c2ccccc2)=c2cc(Cl)ccc2=N1`, for which the Potency entry (in test [1]; with 7G8) was “inactive” each time. Further, the Potency in the test on 3D7 is 1 µM (active); in the test with ATS95 it was 5.01 µM (active); with CP191, 0.1 µM (active); with CP215 it was 4.26 µM (active) and 10.7 µM (active); in the test on CP260 it was 7.94 µM (active) and inactive; in the test with CP266, 4.78 µM (active). Moreover, the Potency in the test on CP291 is 3.38 µM (active); in the test on CP335, 3.79 µM (active); with DIV17, 2.13 µM (active); with DIV30, 4.26 µM (active) and inactive; in the test on P94_40, 5.62 µM (active); with PC26, 4.26 µM (active). In addition, the Potency was 2.82 µM (active) in the test on TAB113 and 4.47 µM (active) with TAB165.
